From PubChem BioAssay
Most compounds without a hit are left out; they make up all but 21% or so of the library.
Shiga inhibitor – A qHTS for Small Molecule Inhibitors of Shiga Toxin; actives 9.2% (n = 290,000); AID 2315, 2010; inhibition, % at 38.7 µM; Vero cells, Shiga toxin protein synthesis inhibition reporter; in the data active = inhibition mostly above about 28%, no sharp cut-off; inactive = mostly below about 43%; note: 0% is about no effect
Cycloheximide cs – Cycloheximide Counterscreen for Small Molecule Inhibitors of Shiga Toxin; max response, %; actives 12% (n = 300,000); cell reporter, cycloheximide protein synthesis inhibition counterscreen; in the data active = max response mostly above about 13%, no sharp cut-off; inactive = mostly below about 14%; note: read at 38.3 µM for the half of the compounds with a filed dose; 0% is about no effect
Pf growth 48h – Primary qHTS for delayed death inhibitors of the malarial parasite plastid, 48 hour incubation; P. falciparum luciferase growth in erythrocytes, 48 h; actives 5.9% (n = 310,000); Potency, µM (doses to about 28.7 µM), for the others: at the highest dose activity change, negative = inhibition, hits mostly inhibitors; note: potency is the fitted concentration of half-maximal effect; % is set by controls: 0 for no effect and ±100 for the full control effect
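Luciferase-expressing P. falciparum in infected erythrocytes (2% hematocrit, 0.1% parasitemia final) in RPMI 1640/0.5% Albumax were exposed to compound for 48 hours at 37 C, 5% CO2; growth read as luminescence.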
NS1 inh – qHTS Assay for Inhibitors of Influenza NS1 Protein Function | Potency, µM (titrated, usually from 46.1 µM), inactives show top-dose activity, positive = more growth | actives 0.4% (n = 270,000) | AID 2326, 2010; calls by dose curve; note: potency is the fitted concentration of half-maximal effect; actives are rising curves; nearly all actives have a fitted effect of over 50% in size
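In this qHTS, NS1 from influenza A is expressed in budding yeast, where it slows growth. Cells are switched from glucose to 2% galactose medium (pH 6.0, -URA), treated with compound, and growth recovery is read at OD600.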
Sm TGR block – qHTS Assay for the Inhibitors of Schistosoma Mansoni Peroxiredoxins; Schistosoma mansoni thioredoxin glutathione reductase (TGR), Q962Y6; purified TGR, DTNB reduction, TNB absorbance 405 nm; Potency, µM (doses to about 114 µM), inactives show at the top dose activity change, negative = inhibition, hits mostly inhibitors; actives 3% (n = 360,000); AID 485364, 2010; note: potency is the fitted concentration of half-maximal effect; % is set by controls: 0 for no effect and ±100 for the full control effect; nearly all actives have a fitted effect of over 60% in size
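TGR 20 nM + NADPH 100 uM (dispensed conc.), cpd preinc 15 min RT; start with NADPH (500 uM addition) then DTNB (15 mM addition). Kinetic TNB absorbance, 405 nm filter. Four-parameter Hill fit across titration.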
Pf growth 96h – Primary qHTS for delayed death inhibitors of the malarial parasite plastid, 96 hour incubation; actives 6.9% (n = 320,000); Potency, µM (highest dose often 28.7 µM), without a hit: at the top dose activity change, negative = inhibition, usual class: inhibitors; P. falciparum luciferase reporter growth, 96 h; note: potency is the fitted concentration of half-maximal effect; % is set by controls: 0 for no effect and ±100 for the full control effect
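Two-generation exposure (96 h) targets delayed-death phenotype. Reporter parasites carrying integrated firefly luciferase, in red cells at 2% hematocrit and 0.05% parasitemia final, kept at 37 C, 5% CO2; luminescence loss indicates inhibition.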
Numbers without * were called inactive; i = inactive; ? = inconclusive; . = not tested or not shown. Unless noted, calls come from the whole dose curve; as a rule, active = well fitted curve in the direction sought with a large enough effect; inconclusive = small, poorly fitted or top-dose-only effect, or another doubt; inactive = no such curve, though single readings can be large; an effect the other way counts as inactive or inconclusive.

SMILES	Shiga inhibitor	Cycloheximide cs	Pf growth 48h	NS1 inh	Sm TGR block	Pf growth 96h
COc1ccc(S(=O)(=O)NCC(c2ccc3c(c2)OCO3)N2CCN(c3ccccc3)CC2)cc1 (stereo unspecified)	.	.	?	.	8%	0%
O=C(CCCC(=O)OCC(=O)c1ccc(Cl)cc1Cl)Nc1cc(C(F)(F)F)ccc1Cl	2	-1	25%	8%	89µM*	0%
Cc1ncc(CO)c2c1Oc1nc(-c3ccccc3)nc(SCC(=O)N(C)c3ccccc3)c1C2	5	-7	?	?	-21%	13µM*
O=C(CSCc1cc(=O)c2cc(F)ccc2[nH]1)Nc1ccccc1Cl	.	.	.	.	-1%	.
Cn1c(=O)n(C)c2cc([N+](=O)[O-])c(N3CCN(S(=O)(=O)c4ccc(C(C)(C)C)cc4)CC3)cc21	-8	1	9.3µM*	13%	1%	?
Cc1ccsc1/C=N\NC(=O)c1ccc2c(c1)OCO2	85*	35*	244%	-15%	13%	197%
Cc1csc(N/N=C\c2cccnc2)n1	91*	58*	-10%	.	22µM*	19%
COc1cnc(-c2ccccn2)nc1Oc1ccccc1	-4	1	12µM*	.	1%	?
COc1ccc(CCn2c(=O)[nH]c3cc(C(=O)N4CCN(c5ccccn5)CC4)ccc3c2=O)cc1OC	-2	-1	-12%	.	-3%	?
COc1cccc(N(C(=O)c2nc3nccc(C)n3n2)c2nc3ccccc3s2)c1	67	27*	140%	-17%	4%	i
c1ccc2c(c1)c1ccccc1n2Cn1c2ccccc2c2ccccc21	.	.	.	6%	.	.
O=[N+]([O-])c1c(NCCCO)cc(SCc2ccco2)c2nonc12	-5	-1	-26%	13%	3.2µM*	?
O=C(NNC(=O)C1CCN(c2ncccn2)CC1)c1ccc(F)cc1	-6	-2	4%	-6%	3%	-16%
Cn1c(-c2ccccc2)c(/C=N/NC(=O)c2ccc(O)cc2)c2ccccc21	87*	34*	69%	-5%	17%	?
N#C/C(=C(/O)CCl)c1nc2c(s1)CCc1ccccc1-2	54*	30*	-14%	-28%	7.9µM*	?
CN1C(=O)Cc2cc(S(=O)(=O)N3CCOCC3)ccc21	10	1	-8%	3%	-11%	4.7µM*
CCCS(=O)(=O)N1CCC(C(=O)NCCN(C)Cc2ccccc2)CC1	10	-2	18%	-7%	5%	15µM*
COc1ccc([N+](=O)[O-])cc1N(CC(=O)N1CCOCC1)S(C)(=O)=O	4	10	37%	2%	.	?
CCc1ccc(Nc2nnc(SC3CCOC3=O)s2)cc1 (stereo unspecified)	33	11	7%	4%	-12%	-6%
O=C(NC(=S)Nc1cccnc1)c1ccccc1	71*	28*	65%	-4%	22µM*	14%
COc1cccc(/C=N/NC(=O)c2cnccn2)c1OC	50*	17*	10%	4%	28%	141%
C#CCNC(=O)C1=C[C@H](c2ccccc2)C[C@H](OCCCCO)O1	10	12	?	1%	14µM*	?
FC(F)(F)c1ccc(CN2C[C@@H]3C(c4ccc(Cl)nc4)C4(c5cccnc5)CC3(C4)[C@H]2c2ccccc2)cc1 (stereo partly specified)	3	1	3.3µM*	-2%	?	2.3µM*
CC1=C(C(=O)Nc2cccnc2)C(c2ccc(F)cc2)n2nc(SCc3ccccc3F)nc2N1 (stereo unspecified)	.	.	.	.	-6%	.
CN(C)c1ccc(CNC(=O)C2CCN(c3nnc(-n4cccc4)s3)CC2)cc1	.	.	.	.	7%	.
SMILES	Shiga inhibitor	Cycloheximide cs	Pf growth 48h	NS1 inh	Sm TGR block	Pf growth 96h
Cc1ccc(NCCC(=O)c2cccs2)cc1	80*	46*	33%	.	1.3µM*	-20%
CCC(=O)Oc1oc(-c2ccccc2)nc1C=Nc1ccc(C)cc1	10	9	5%	1%	-25%	41%
COc1cc2c(cc1OC)C(C)N(C(=O)c1ccc(Cl)c(S(=O)(=O)N3CCCCC3)c1)CC2 (stereo unspecified)	22	-2	?	-14%	4%	?
OC(CN1CCOCC1)Cn1c2ccccc2c2ccccc21 (stereo unspecified)	-6	5	?	1%	-20%	-18%
COC(=O)C1=C(c2ccccc2OCc2ccccc2)C[C@@H]2CC[C@H]1N2C(=O)NCc1ccc(N(C)C)cc1	.	.	6.6µM*	.	0%	?
COC(=O)c1ccccc1NC(=O)CN1C(=O)COc2ccc(Cl)cc21	.	.	.	.	2%	.
CCc1ccc(NC(=O)CSC2=Nc3ccccc3C3=NC(CCC(=O)NCCc4ccccc4)C(=O)N23)cc1 (stereo unspecified)	.	.	.	.	-2%	.
COc1ccc(-c2nc(CN3CCN(c4ncnc5ccccc45)CC3)c(C)o2)c(OC)c1	17	-4	?	-1%	?	8%
COc1ccc(NC(=O)CC2C(=O)N(c3ccc(Cl)cc3)C(=S)N2CCc2ccncc2)cc1 (stereo unspecified)	-11	-2	?	22%	1%	13µM*
O=C(Nc1ccnn1C1CCN(CCCc2ccccc2)CC1)c1ccccc1	-37	1	-30%	?	0%	21%
Cc1ccc(C)c(NC(=O)c2cnc(N3CCCC3)nc2C)c1	.	.	.	.	1%	.
Cn1ccnc1Sc1cc(NCCCO)c([N+](=O)[O-])c2nonc12	-37	1	?	.	0.71µM*	-4%
CCCOc1ccc(-c2nc(OCC)c3ccccc3n2)cc1	32*	11	.	0%	8%	71%
Cc1ccc(S(=O)(=O)Nc2cc3c(C(=O)OCc4ccccc4)c(C)oc3c3ccccc23)c(C)c1	.	.	.	.	-3%	.
CCOC(=O)c1ccc(NC2c3ccccc3C(=O)N2c2ccccn2)cc1 (stereo unspecified)	-4	2	.	4%	6%	10µM*
CCOC(=O)c1ccc(NC(=O)C2CCN(S(=O)(=O)CC)CC2)cc1	-5	-1	?	1%	5%	?
CCc1ccccc1NNC(=O)c1snnc1C	-3	-4	?	-8%	5%	-1%
COc1ccc(-c2ccc(C#N)c(SCC(=O)NCc3ccco3)n2)cc1OC	-6	3	?	3%	32µM*	?
CCS(=O)(=O)N1CCC(C(=O)NCCN2CCN(Cc3ccccc3)CC2)CC1	-3	2	3%	-11%	11%	7%
COc1ccc(NC(=O)CN(C)CC(=O)Nc2cccc(C(C)=O)c2)cc1	24	-2	-31%	7%	-13%	-30%
Cc1nn(-c2ccccc2)c(C)c1C(=O)OCC(N)=O	-11	-1	-1%	.	0%	8%
COc1ccc(NC(=S)N2CCC(c3nc4ccccc4o3)CC2)c(OC)c1	19	-1	14%	.	-10%	-1%
